From PubChem BioAssay come the findings set out here.

A number with no mark means an inactive call. For some of these results: Potency and affinity values are given separately. The source made the active and inactive calls. Unless noted, how the calls were made is not given here.

Assay [1] is described as follows: antimalarial activity against Dd2 strain (AID 2302;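 active means growth inhibition above 50% at the single 2 µM test dose, taken to imply half-maximal potency below 2 µM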;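 further: 0% = DMSO untreated growth and 100% = chloroquine plus artemisinin killed control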). Particulars: P. falciparum Dd2 in RBCs, LDH growth readout, 72 h; at 2 µM; hits give high values.
Assay [2] in a line: HepG2 cytotoxicity, primary screen, cytotoxicity control for P. falciparum antimalarial project, cell-based, ATP luminescence (AID 2303;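 active means inhibition above 50%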;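 further: 0% = DMSO wells and 100% = digitonin-killed cells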). The following applies: HepG2 viability, 24-48 h, at 10 µM, hits give high values.
The target in assay [3] is L-lactate dehydrogenase (Plasmodium falciparum (isolate CDC / Honduras)) (UniProt Q27743). The assay is described as follows: PfLDH activity inhibition – cell lysate, 3D7 strain, counter-screen for P. falciparum growth inhibition project (AID 2304).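 Further: 0% = vehicle and 100% = reference inhibitor.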 Particulars: P. falciparum 3D7 crude extract, LDH APAD/NBT absorbance; at 2 µM; hits give high values. A general note: The purpose of a counterscreen is to sort out artefacts and off-target activity.
Sequence of L-lactate dehydrogenase (Plasmodium falciparum (isolate CDC / Honduras)) (Q27743 whole entry, looked up): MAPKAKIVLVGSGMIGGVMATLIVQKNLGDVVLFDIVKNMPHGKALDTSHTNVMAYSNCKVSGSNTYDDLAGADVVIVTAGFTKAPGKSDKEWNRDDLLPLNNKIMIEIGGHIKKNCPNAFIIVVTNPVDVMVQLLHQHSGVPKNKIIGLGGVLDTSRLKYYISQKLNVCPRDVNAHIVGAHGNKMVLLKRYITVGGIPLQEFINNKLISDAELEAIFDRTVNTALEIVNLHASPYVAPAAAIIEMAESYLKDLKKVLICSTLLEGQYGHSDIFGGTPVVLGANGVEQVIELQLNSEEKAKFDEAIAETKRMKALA

Assay [4] in a line: inhibition of 3D7 malaria parasite growth – strain 3D7 (AID 2306).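 Further: 0% = DMSO wells and 100% = chloroquine plus artemisinin control wells.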 The following applies: P. falciparum 3D7 erythrocytic growth, LDH absorbance, 72 h; at 2 µM; hits give high values.
Assay [5] has as its target Calcium-dependent protein kinase 1 (Plasmodium falciparum (isolate 3D7)) (UniProt P62344). Briefly: PfCDPK1 kinase inhibitors, biochemical, TCAMS library (AID 1159585; cut-off not given, nearly all actives have IC50 up to about 0.98 µM;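 further: inhibitors leave more ATP so luminescence rises with inhibition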). The following applies: recombinant PfCDPK1, Kinase-Glo ATP depletion luminescence.
The target in assay [6] is Plasmodium falciparum protein kinase 6 (PK6, PF3D7_1337100) (UniProt Q8IDW1). Briefly: PfPK6 kinase inhibitors, biochemical, TCAMS library (AID 1159586). Particulars: recombinant PfPK6, Kinase-Glo ATP depletion luminescence. For orientation: In Kinase-Glo more light means more ATP remaining.
Sequence of Plasmodium falciparum protein kinase 6 (PK6, PF3D7_1337100) (Q8IDW1 1-305): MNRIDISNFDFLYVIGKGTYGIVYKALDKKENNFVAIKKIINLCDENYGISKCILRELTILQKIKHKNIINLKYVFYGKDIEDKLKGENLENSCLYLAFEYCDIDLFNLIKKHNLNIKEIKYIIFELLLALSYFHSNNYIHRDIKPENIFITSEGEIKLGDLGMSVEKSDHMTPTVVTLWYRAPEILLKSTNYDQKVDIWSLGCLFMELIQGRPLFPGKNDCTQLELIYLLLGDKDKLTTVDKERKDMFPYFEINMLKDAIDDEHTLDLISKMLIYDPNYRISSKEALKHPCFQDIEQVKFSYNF
For assay [7], the target named is Protein kinase 7 (PK7), Plasmodium falciparum 3D7 (PF3D7_0213400) (UniProt Q7YTF7). The assay is described as follows: inhibition of Plasmodium PK7 catalytic activity – biochemical, TCAMS antimalarial set, Kinase-Glo luminescence (AID 1159587). The following applies: recombinant PfPK7, Kinase-Glo ATP depletion luminescence.
Sequence of Protein kinase 7 (PK7), Plasmodium falciparum 3D7 (PF3D7_0213400) (Q7YTF7 1-343): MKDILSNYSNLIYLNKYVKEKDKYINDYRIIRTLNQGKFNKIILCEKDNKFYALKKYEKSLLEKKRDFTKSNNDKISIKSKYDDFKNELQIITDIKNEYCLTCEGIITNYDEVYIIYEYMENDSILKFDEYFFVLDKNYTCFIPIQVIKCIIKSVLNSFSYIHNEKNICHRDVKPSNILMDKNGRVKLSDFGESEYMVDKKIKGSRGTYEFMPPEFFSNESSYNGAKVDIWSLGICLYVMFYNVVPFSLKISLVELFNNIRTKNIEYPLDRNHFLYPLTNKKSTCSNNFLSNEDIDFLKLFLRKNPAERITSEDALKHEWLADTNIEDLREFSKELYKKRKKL
For assay [8], the target named is Calcium-dependent protein kinase 4 (Plasmodium falciparum (isolate 3D7)) (UniProt Q8IBS5). Briefly: PfCDPK4 kinase inhibitors, biochemical, TCAMS library (AID 1159588; cut-off not given, nearly all actives have IC50 up to about 0.91 µM). Particulars: recombinant PfCDPK4, Kinase-Glo ATP depletion luminescence.
Sequence of Calcium-dependent protein kinase 4 (Plasmodium falciparum (isolate 3D7)) (Q8IBS5 whole entry, looked up): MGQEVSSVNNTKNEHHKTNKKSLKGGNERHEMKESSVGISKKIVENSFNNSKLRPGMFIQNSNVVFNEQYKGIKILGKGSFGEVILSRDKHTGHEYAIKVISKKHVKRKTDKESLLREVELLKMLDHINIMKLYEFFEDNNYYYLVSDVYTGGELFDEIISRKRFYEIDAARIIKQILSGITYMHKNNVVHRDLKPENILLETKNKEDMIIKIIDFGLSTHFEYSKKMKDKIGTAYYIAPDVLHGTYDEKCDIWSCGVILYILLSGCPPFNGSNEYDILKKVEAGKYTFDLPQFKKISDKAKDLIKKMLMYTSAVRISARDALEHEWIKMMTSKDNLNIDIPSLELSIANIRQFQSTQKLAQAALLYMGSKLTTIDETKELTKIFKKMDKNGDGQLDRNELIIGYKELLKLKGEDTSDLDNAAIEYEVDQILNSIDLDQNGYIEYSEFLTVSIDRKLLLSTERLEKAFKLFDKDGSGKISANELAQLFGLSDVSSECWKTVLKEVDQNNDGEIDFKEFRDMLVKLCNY

Sequence of Calcium-dependent protein kinase 1 (Plasmodium falciparum (isolate 3D7)) (P62344 whole entry, looked up): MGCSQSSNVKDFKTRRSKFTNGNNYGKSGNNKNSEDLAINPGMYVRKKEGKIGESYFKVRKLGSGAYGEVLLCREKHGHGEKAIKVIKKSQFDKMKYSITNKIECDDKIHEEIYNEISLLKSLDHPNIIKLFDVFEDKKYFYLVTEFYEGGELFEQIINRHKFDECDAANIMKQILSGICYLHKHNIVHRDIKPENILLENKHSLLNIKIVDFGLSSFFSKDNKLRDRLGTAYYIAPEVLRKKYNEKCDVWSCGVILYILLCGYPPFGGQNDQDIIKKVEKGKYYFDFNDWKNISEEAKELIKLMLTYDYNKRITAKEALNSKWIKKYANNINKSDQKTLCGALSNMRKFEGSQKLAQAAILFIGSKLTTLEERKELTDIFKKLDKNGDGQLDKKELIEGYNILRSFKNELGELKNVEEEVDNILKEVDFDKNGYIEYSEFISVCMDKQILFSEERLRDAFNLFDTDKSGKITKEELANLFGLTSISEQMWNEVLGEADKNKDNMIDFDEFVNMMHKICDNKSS

On to `COc1ccccc1/C=C/C(=O)N(C)C1CCN(CCCCCNC(=O)/C=C/c2ccc(Cl)c(Cl)c2)CC1`, for which the growth inhibition in assay [1] is 63% (active); in assay [4], 83% (active). Also, the inhibition was 71% (active) in assay [2] and -3% in assay [3]. The outcome in assay [5], in assay [6], in assay [7] and in assay [8] was inactive.
In the case of `Nc1ncc(-c2ccccc2)cc1/C=C/c1cccnc1`, the growth inhibition in assay [1] was 9%; in assay [4], 91% (active). Further, the inhibition was 33% in assay [2] and -2% in assay [3]. The outcome in assay [5], in assay [6], in assay [7] and in assay [8] was inactive.
For `Cc1ccc(-n2c(Sc3ncnc4sccc34)nnc2N2CCCC2)cc1`, the growth inhibition was 100% (active) in assay [1] and 99% (active) in assay [4]. Further, the figures for the inhibition in assay [2] and in assay [3] were 0% and -3%, respectively. In addition, the outcome in assay [5], in assay [6], in assay [7] and in assay [8] was inactive.
Consider `O=C(c1ccc(F)cc1)N1CCOC(CCN2CCC(c3ccccc3)CC2)(c2ccc(Cl)c(Cl)c2)C1` (centres undefined), for which the results for the growth inhibition in assay [1] and in assay [4] were 84% (active) and 88% (active), respectively. Moreover, the figures for the inhibition in assay [2] and in assay [3] were 29% and -6%, respectively. Besides, the result in assay [5], in assay [6], in assay [7] and in assay [8] was inactive.
For `CC(=NNC(=S)NC(c1ccccc1)c1ccccc1)c1ccccn1`, the growth inhibition in assay [1] is 97% (active); in assay [4] it was 98% (active). The results for the inhibition in assay [2] and in assay [3] were 45% and -2%, respectively. Further, the result in assay [5], in assay [6], in assay [7] and in assay [8] was inactive.
In the case of `CN(CCCNC(=S)NC12CC3CC(CC(C3)C1)C2)CCCNc1ccnc2cc(Cl)ccc12`, the results for the growth inhibition in assay [1] and in assay [4] were 98% (active) and 100% (active), respectively. In addition, the inhibition in assay [2] is 73% (active); in assay [3] it was 8%. Also, the outcome in assay [5], in assay [6], in assay [7] and in assay [8] was inactive.
On to `Nc1nccc2ccc(-c3ccsc3)cc12`, for which the results for the growth inhibition in assay [1] and in assay [4] were 89% (active) and 100% (active), respectively. In addition, the inhibition in assay [2] is 38%; in assay [3] it was 4%. In addition, the result in assay [5], in assay [6], in assay [7] and in assay [8] was inactive.
On to `Cc1ccc(-c2ccc3c(c2)C=C(C(=O)NC2CCN(CCNC(=O)c4cccs4)CC2)CCC3)cc1`, for which the growth inhibition in assay [1] was 30%; in assay [4], 90% (active). Moreover, the inhibition in assay [2] is 27%; in assay [3] it was -1%. The outcome in assay [5], in assay [6], in assay [7] and in assay [8] was inactive.
For `CCCCc1ccc(NC(=O)Nc2ccc3c(c2)CCNCC3)cc1`, the growth inhibition is 43% in assay [1] and 95% (active) in assay [4]. Further, the results for the inhibition in assay [2] and in assay [3] were 16% and 0%, respectively. Further, the outcome in assay [5], in assay [6], in assay [7] and in assay [8] was inactive.
As for `CN1CCN(c2ccnc3ccc(NC(=O)Cc4cccc(Cl)c4Cl)cc23)CC1`, the growth inhibition is 64% (active) in assay [1] and 102% (active) in assay [4]. For the same compound, the inhibition in assay [2] is 8%; in assay [3] it was 3%. Further, the outcome in assay [5], in assay [6], in assay [7] and in assay [8] was inactive.
For the compound `CC12CCC(C(=O)N(CC(O)Cn3c4ccc(Cl)cc4c4cc(Cl)ccc43)C1=O)C2(C)C` (centres undefined), the values for the growth inhibition in assay [1] and in assay [4] were 99% (active) and 100% (active), respectively. For the same compound, the inhibition in assay [2] is -1%; in assay [3], -5%. Moreover, the outcome in assay [5], in assay [6], in assay [7] and in assay [8] was inactive.
Turning to `FC(F)(F)c1ccc2nc(-c3ccc(-c4ccc(CNCC5CCCO5)cc4)s3)[nH]c2c1` (centres undefined), the growth inhibition is 98% (active) in assay [1] and 101% (active) in assay [4]. Also, the inhibition in assay [2] is 47%; in assay [3], -6%. In addition, the result in assay [5], in assay [6], in assay [7] and in assay [8] was inactive.
Consider `COc1ccc(CNC(=O)c2cnc3c(O)cccc3c2Nc2cccc(NC(=O)c3ccc(Cl)c([N+](=O)[O-])c3)c2)cc1`, for which the values for the growth inhibition in assay [1] and in assay [4] were 21% and 86% (active), respectively. The inhibition in assay [2] is 48%; in assay [3], 1%. The outcome in assay [5], in assay [6], in assay [7] and in assay [8] was inactive.
In the case of `CS(=O)(=O)CCNCc1nc(-c2ccc3ncnc(Nc4ccc(OCc5ccccc5)c(Cl)c4)c3c2)cs1`, the values for the growth inhibition in assay [1] and in assay [4] were 55% (active) and 99% (active), respectively. For the same compound, the values for the inhibition in assay [2] and in assay [3] were 13% and 2%, respectively. The outcome in assay [5], in assay [6], in assay [7] and in assay [8] was inactive.
As to `CC1(C)N=C(N)N=C(N)N1c1ccc(I)cc1`, the figures for the growth inhibition in assay [1] and in assay [4] were 1% and 92% (active), respectively. The inhibition was 16% in assay [2] and 1% in assay [3]. Besides, the result in assay [5], in assay [6], in assay [7] and in assay [8] was inactive.
As for `CCNc1cc(C(=O)N[C@@H](Cc2ccccc2)[C@H](O)CNC23CC4CC(CC(C4)C2)C3)cc(N2CCCCS2(=O)=O)c1`, the growth inhibition is 99% (active) in assay [1] and 98% (active) in assay [4]. Also, the inhibition was 3% in assay [2] and -2% in assay [3]. Moreover, the result in assay [5], in assay [6], in assay [7] and in assay [8] was inactive.
On to `Oc1ccc2[nH]c(-c3cccs3)nc2c1CN1CCC(O)(c2ccccc2)CC1`, for which the figures for the growth inhibition in assay [1] and in assay [4] were 69% (active) and 93% (active), respectively. Moreover, the inhibition in assay [2] is 10%; in assay [3], -1%. Further, the outcome in assay [5], in assay [6], in assay [7] and in assay [8] was inactive.
For `N#CC(c1ccc(F)cc1)c1ccc2c(C(F)(F)F)cc(C(F)(F)F)nc2n1` (centres undefined), the values for the growth inhibition in assay [1] and in assay [4] were 89% (active) and 97% (active), respectively. Besides, the inhibition was 9% in assay [2] and 2% in assay [3]. For the same compound, the outcome in assay [5], in assay [6], in assay [7] and in assay [8] was inactive.
Consider `COc1ccc(CNC2Cc3ccccc3C2)cc1-c1ccc(OC)c(S(=O)(=O)NCCN2CCCC2)c1`, for which the growth inhibition was 97% (active) in assay [1] and 101% (active) in assay [4]. In addition, the inhibition is 31% in assay [2] and -9% in assay [3]. The result in assay [5], in assay [6], in assay [7] and in assay [8] was inactive.
Regarding `O=C(Nc1ccc(-c2oc(C(=O)NCCc3cccc(Cl)c3)cc2-c2ccncc2)cc1)Nc1cccc(Cl)c1`, the growth inhibition is 84% (active) in assay [1] and 99% (active) in assay [4]. Further, the inhibition in assay [2] is 13%; in assay [3], -1%. Besides, the outcome in assay [5], in assay [6], in assay [7] and in assay [8] was inactive.
`O=C(Nc1ccc2c(c1)CCN2C1CCN(Cc2cccc(F)c2F)C1)c1ccco1` (centres undefined): the growth inhibition was 90% (active) in assay [1] and 87% (active) in assay [4]. Further, the results for the inhibition in assay [2] and in assay [3] were -4% and 0%, respectively. Moreover, the outcome in assay [5], in assay [6], in assay [7] and in assay [8] was inactive.
`N=c1n(Cc2ccccc2)c2ccccc2n1CC(O)c1ccc(Cl)c(Cl)c1` (centres undefined): the values for the growth inhibition in assay [1] and in assay [4] were 98% (active) and 95% (active), respectively. In addition, the inhibition is 40% in assay [2] and 4% in assay [3]. Moreover, the outcome in assay [5], in assay [6], in assay [7] and in assay [8] was inactive.
Consider `CCOC(=O)c1ccc(NC(=O)Nc2ccc(Cn3ncc(N4CCCNCC4)c(Cl)c3=O)cc2)cc1`, for which the figures for the growth inhibition in assay [1] and in assay [4] were 58% (active) and 88% (active), respectively. Besides, the inhibition in assay [2] and in assay [3] was 2% throughout. Also, the result in assay [5], in assay [6], in assay [7] and in assay [8] was inactive.

Usually inhibition stands for the change of the read-out against control, counted positive when it falls.
